The list is not random: actives were taken first. Their share in the collection is about 2.2%.
Mito fusion act: qHTS Assay for Small Molecule Inhibitors of Mitochondrial Division or Activators of Mitochondrial Fusion; S. cerevisiae fusion-defective mutant growth rescue, CellTiterGlo 48 h; Potency, µM (titrated, usually from 46.1 µM), for the others: top-dose growth rescue (activation), actives largely listed as activators; actives 0.23% (n = 320,000); also: % of control where 0% means no effect; nearly all actives have a fitted effect of over 45% in size
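Growth-rescue viability read-out: after 48 h at the non-permissive 37C in glycerol/ethanol YPEG, yeast mitochondrial fusion mutants are measured by CellTiterGlo luminescence; compounds (23 nl pinned per well) restoring growth score as division inhibitors or fusion activators.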
TDP43 rescue: qHTS of TDP-43 Inhibitors; TDP-43 expressing yeast growth rescue, BacTiter-Glo, 24 h; Potency, µM (series often up to 46.1 µM), inactives show top-dose growth rescue (activation), actives largely listed as activators; actives 1.8% (n = 410,000); AID 652104, 2013; also: % of control where 0% means no effect; nearly all actives have a fitted effect of over 50% in size
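Yeast cells expressing TDP-43 under galactose induction are exposed to compounds for 24 hr at 30 deg C. BacTiter-Glo luminescence measures growth, so protective compounds score as activators.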
FUS yeast rescue: qHTS for Suppressors of FUS Proteinopathy: Primary screen using FUS-linked yeast assay; actives 0.24% (n = 390,000); Potency, µM (titrated, usually from 76.6 µM), usual class: activators; S. cerevisiae FUS-expressing, growth rescue, OD600, 24 h; AID 1347120, 2019;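 also: plate controls were DMSO vehicle for no effect and reference control for full effect; nearly all actives have a fitted effect of over 55% in size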
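Galactose (2%) drives FUS expression in yeast precultured in raffinose; seeding density OD 0.005. Test compounds incubated 24hr at 30C and 99% humidity before absorbance at 600 nm was measured.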
aSyn yeast inh: qHTS of alpha-syn Inhibitors; Potency, µM (titrated, usually from 46.1 µM), inactives show at the highest dose growth rescue (activation), hits mostly activators; Yeast expressing alpha-synuclein, growth rescue, BacTiter-Glo, 24 h; actives 0.14% (n = 370,000); also: % of control where 0% means no effect; nearly all actives have a fitted effect of over 65% in size
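Readout is rescue of growth in alpha-synuclein-expressing yeast, so inhibitors of toxicity appear as activators. Growth after 24 hr at 30 deg C in galactose medium is quantified by luminescence.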
Abeta yeast res: qHTS for compounds that reverse cellular toxicity of Amyloid beta (A-beta) peptide in yeast: Primary Screen | yeast expressing A-beta42, growth rescue, OD600, 48 h; response scale: 0% DMSO, 100% iron-clioquinol control | Potency, µM (doses to about 46.1 µM), actives largely listed as activators | actives 0.063% (n = 410,000); also: nearly all actives have a fitted effect of over 55% in size
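Yeast growth medium received pinned compounds, then yeast cells expressing toxic A-beta were added; plates incubated at 30 C for 48 hr. Growth read as absorbance at 600 nm, normalized to DMSO and equimolar FeCl3 plus clioquinol controls.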
An asterisk follows results filed as active; i = inactive; ? = inconclusive; nt = not tested or not shown. Calls follow the shape of the dose curve; as a rule, active = well fitted curve in the direction sought with a large enough effect; inconclusive = small, poorly fitted or top-dose-only effect, or another doubt; inactive = no such curve, though single readings can be large; an effect the other way counts as inactive or inconclusive. Potency is read from the fitted curve at half-maximal effect.

SMILES	Mito fusion act	TDP43 rescue	FUS yeast rescue	aSyn yeast inh	Abeta yeast res
Brc1ccc2nc(-c3ccco3)c(Cc3ccsc3)n2c1	nt	3.2µM*	i	6%	i
Nc1nc(CSc2nc3ccccc3s2)nc(Nc2ccccc2)n1	14%	nt	nt	nt	nt
CC(C)NC(=S)N/N=C/c1cc(Br)ccc1O	7%	?	i	18µM*	?
Cc1nc(N2CCCCC2C)c2c(C)c(C(=O)Nc3ccccc3C(F)(F)F)sc2n1 (stereo not drawn)	-2%	14µM*	i	-24%	i
CCN(C(=O)CSc1ccc2ccccc2n1)C1CCCCC1	nt	22µM*	nt	-13%	i
O=C1c2c(O)ccc(O)c2C(=O)c2c(NCCNCCO)ccc(NCCNCCO)c21	-13%	0%	28µM*	-20%	i
Cc1ccc(C)c2nc3sc(C(=O)N4CCCc5ccccc54)c(N)c3cc12	5%	-5%	i	1%	i
O=C(NCc1ccco1)c1cc2cc(Br)ccc2o1	1%	22µM*	i	-3%	i
CC1=C(C(=O)OCc2ccccc2)C(c2ccccc2Cl)NC(=O)N1CCCC(=O)O (stereo not drawn)	1%	?	i	-4%	i
Cc1ccc(C(=O)NC(=S)/C=C2\N(C)c3ccccc3C2(C)C)cc1	12%	9%	i	-28%	i
COc1ccc(-n2c(C)cc(C(=O)CN3C(=O)c4ccccc4C3=O)c2C)cc1	-1%	0%	i	0%	i
CCCn1c(CC)nc([N+](=O)[O-])c1S(=O)(=O)c1ccccc1	-7%	25µM*	i	6%	i
c1ccc(-c2csc3ncnc(N4CCc5ccccc5C4)c23)cc1	?	11µM*	nt	-1%	i
COc1ccc2c(c1)CO[C@H]([C@H](O)CO)[C@H]2/C=C/c1ccccc1	nt	nt	i	nt	nt
CS(=O)(=O)N1c2ccccc2C[C@H]1Cc1cc2ccccc2o1	nt	nt	i	nt	nt
CCOC(=O)c1cc2c(C)n(-c3ccc(C)cc3)c(C)c2ccc1=O	2%	20µM*	i	-3%	i
c1ccc2c(c1)ncc1nncn12	nt	10%	i	nt	i
CC(=O)c1ccc(NS(=O)(=O)c2c(C)nc3scc(C)n3c2=O)cc1	nt	20%	i	nt	i
CC(C)C(=O)NC(c1cccc([N+](=O)[O-])c1)c1ccc2cccnc2c1O (stereo not drawn)	1%	35µM*	i	-39%	i
Clc1ccc(Sc2ccccn2)cc1	2%	-4%	i	-3%	i
C=C1C=C(C(F)F)n2ncc(C(=O)NC(C)CC)c2N1 (stereo not drawn)	nt	nt	nt	-5%	nt
CO[C@H]([C@H](C)/C=C/N(C)C=O)[C@@H](C)C(=O)CC[C@H](C)[C@H](O)[C@H](C)[C@H]1OC(=O)/C=C/C(C)=C/C[C@H](O)C[C@@H]2C=CC[C@@H](C[C@H](OC)[C@@H](C)[C@@H](OC)C[C@@H](OC)[C@@H]1C)O2	nt	nt	14µM*	nt	nt
O=S(=O)(NC(=NC1CCCCC1)c1ccccc1F)c1ccccc1	0.63µM*	3%	i	1%	i
CC(=O)c1nnn(-c2nc(C#N)nc(N3CCOCC3)n2)c1C	nt	nt	nt	2%	nt
CCc1nc(-c2ccccc2O)n(-c2ccccc2)n1	10%	14µM*	i	-9%	i
SMILES	Mito fusion act	TDP43 rescue	FUS yeast rescue	aSyn yeast inh	Abeta yeast res
CN1/C(=C\C(=O)c2cncc(Br)c2)C(C)(C)c2ccccc21	?	13µM*	i	13%	i
O=C1C=C(c2cccc(Cl)c2)C[C@@H](c2ccc3c(c2)OCO3)C1	?	?	i	13%	i
CCN1C(=O)[C@H]2[C@@H](c3ccc(-c4ccc(Cl)c(Cl)c4)c(OC)c3)N[C@@](C)(C(=O)OC)[C@H]2C1=O	4%	5%	i	-1%	i
Cc1cccc(N(C)C(=O)CN(C)S(=O)(=O)c2ccc3[nH]c4c(c3c2)CCCC4)c1	nt	27%	32µM*	nt	i
CCOC(=O)C1=NNC(C(=O)c2ccc(C)cc2)C1c1ccc(OC)cc1 (stereo not drawn)	3%	20µM*	i	2%	i
Cc1ccc2nc(N3CCN(C(=O)CCC(=O)O)CC3)nc(-c3ccccc3)c2c1	-31%	5%	i	0%	i
Cc1cccc(-c2nc(CS(=O)CC(=O)NC3CCCC3)c(C)o2)c1 (stereo not drawn)	-2%	?	i	5.6µM*	i
Cc1ccc(NC(=S)NNC(=O)C2CC2c2ccc(C)cc2)cc1 (stereo not drawn)	10%	0%	28µM*	1%	?
O=C(C(c1ccccc1)c1ccccc1)N1CC[C@@]2(O)CCCC[C@H]2C1	2%	-12%	i	1%	i
CCCC1CCC2(CC1)CCC2OC(=S)Nc1cccc(Cl)c1 (stereo not drawn)	nt	nt	i	nt	nt
c1ccc(-c2csc(Nc3ccc4c(c3)OCO4)n2)cc1	nt	14µM*	i	-1%	i
COc1ccc(-n2nc(C(=O)Nc3ccc(C(C)=O)cc3)nc2-c2ccccc2)cc1	nt	22µM*	i	nt	i
S=C1NC(c2ccccc2)=NCN1c1ccccc1	1%	13µM*	i	0%	i
COc1cccc(/C=C2\Oc3cc(OCC(=O)N4Cc5ccccc5C[C@H]4C(=O)O)ccc3C2=O)c1	0%	4%	28µM*	7%	i
Cc1cc(C(=O)Nc2ccc(Nc3ccccc3)cc2)ccc1[N+](=O)[O-]	1%	13µM*	i	13%	i
Cn1c(=O)c2[nH]c(SCC(=O)NCCc3cccc(F)c3)nc2n(C)c1=O	nt	nt	i	nt	nt
Cc1cccc(OCc2nc(-c3ccccn3)n[nH]2)c1	-5%	?	i	?	?
Cc1ccc(NC(=O)COC(=O)C2CCN(c3ccc(C(F)(F)F)cn3)CC2)cc1	4%	25µM*	i	2%	?
C/C(=N/NC(=O)c1ccncc1)c1cc2ccc(O)cc2oc1=O	1%	4%	nt	-1%	i
CN(c1ccccc1C(=O)Nc1cccc(Br)c1)S(=O)(=O)c1ccccc1	-1%	28µM*	i	10%	i
CC12CCC(C(=O)N3CCc4ccccc43)(CC1=O)C2(C)C (stereo not drawn)	14µM*	?	i	13%	i
FC(F)Sc1ccc(NC(=S)NC2CCCCC2)cc1	2%	16%	i	-17%	i

Assay outcomes (PubChem BioAssay)
